Inconclusive results are not listed. A number with no mark means an inactive call. The call rests on the fitted dose curve; in most records, active means well fitted activation curve with a large enough effect; inconclusive means small, poorly fitted or top-dose-only effect; inactive means no such curve, though single readings can be large or run the other way.
Target: Cellular tumor antigen p53 (Homo sapiens) (UniProt P04637)
Assay: Primary qHTS for small molecule compounds that upregulate eGFP-tagged delta133p53alpha (in N-terminal) cells. (AID 2060322);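 further: cells pre-induced with doxycycline then dosed without doxycycline; series mostly up to about 56 µM; 0% = DMSO vehicle and 100% = reference activator; nearly all actives have a fitted effect of over 75% in size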
Settings: NCI-H358 eGFP-delta133p53alpha fluorescence, 24 h; activation: stronger effect = higher value
Procedure, shortened: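 NCI-H358 cells pre-induced 24 h with 10 ng/ml doxycycline for eGFP-delta133p53alpha, plated dox-free and exposed 24 h at 37C to titrated compounds. Fixed, Hoechst-stained; gated GFP peak intensity by laser scanning cytometry, normalized to DMSO (0%) and 57.5 uM 5-azacytidine (100%).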

Chain of Cellular tumor antigen p53 (Homo sapiens) (P04637 whole entry, looked up): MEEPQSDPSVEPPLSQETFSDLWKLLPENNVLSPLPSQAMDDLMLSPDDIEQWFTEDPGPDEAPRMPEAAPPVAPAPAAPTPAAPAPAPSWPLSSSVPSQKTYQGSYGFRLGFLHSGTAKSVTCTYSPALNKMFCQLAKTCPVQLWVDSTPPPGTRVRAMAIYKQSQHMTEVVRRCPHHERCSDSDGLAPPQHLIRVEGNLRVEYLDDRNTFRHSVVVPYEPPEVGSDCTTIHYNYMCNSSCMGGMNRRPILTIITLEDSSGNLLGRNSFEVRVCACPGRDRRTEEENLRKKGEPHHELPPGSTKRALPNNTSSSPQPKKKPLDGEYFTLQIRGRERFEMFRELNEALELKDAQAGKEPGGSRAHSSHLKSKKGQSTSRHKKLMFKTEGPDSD

Row | SMILES | activation [%]
1 | CC1=CC(=O)CC(C)(C)C1CO[C@@H]1O[C@H](CO)[C@@H](O)[C@H](O)[C@H]1O (stereo not given in full) | 6.25
2 | COc1cc(/C=N\NC(=O)c2ccc3c(c2)OCO3)ccc1OCc1ccccc1 | 2.39
3 | CC(=O)c1c(C)cccc1O[C@@H]1O[C@H](CO)[C@@H](O)[C@H](O)[C@H]1O | 13
4 | COc1cc(C(=O)OCC2=CCC3C(C(=O)O)=COC(O[C@@H]4O[C@H](CO)[C@@H](O)[C@H](O)[C@H]4O)C23)ccc1O (stereo not given in full) | -9.82
5 | COc1cc(/C=C/CO[C@@H]2O[C@H](CO)[C@@H](O)[C@H](O)[C@H]2O)cc(OC)c1O[C@@H]1O[C@H](CO)[C@@H](O)[C@H](O)[C@H]1O | 0.893
6 | COc1c2cc(c(O[C@@H]3O[C@H](CO)[C@@H](O)[C@H](O)[C@H]3O)c1OC)CCCCC(O)CCc1ccc(O)c-2c1 (stereo not given in full) | 8.93
7 | OC[C@H]1O[C@@H](Oc2cc(O)cc(-c3cc4ccc(O[C@@H]5O[C@H](CO)[C@@H](O)[C@H](O)[C@H]5O)cc4o3)c2)[C@H](O)[C@@H](O)[C@@H]1O | -14.3
8 | CC(C)n1nc(C#Cc2ccccc2)c2c(N)ncnc21 | 25
9 | CC1=C(CCC(C)O[C@@H]2O[C@H](CO)[C@@H](O)[C@H](O)[C@H]2O)C(C)(C)CC(O)C1 (stereo not given in full) | -7.63
10 | C[C@@H](OC(=O)/C=C/c1ccc(O)cc1)C1=C[C@]2(C=C[C@@H]3C(C(=O)O)=CO[C@@H](O[C@@H]4O[C@H](CO[C@@H]5O[C@H](CO)[C@@H](O)[C@H](O)[C@H]5O)[C@@H](O)[C@H](O)[C@H]4O)[C@@H]32)OC1=O | -5.34
